Out of some 65,000 compounds screened, about 100 (0.15%) were called active. This excerpt belongs to a sample that is enriched for actives. Values without a mark were called inactive.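 How the source made its calls: active means inhibition above about 50% (limit read from the data); inconclusive means inhibition over screen mean plus 3 SD, below that limit; inactive means the rest.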
The compounds below were run against Dual specificity protein phosphatase 1 (Homo sapiens) (UniProt P28562) (assay: blockers of human DUSP1 activity – biochemical, in vitro, primary screen (AID 374;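 further: 0% = DMSO max control wells and 100% = wells with enzyme stopped by NaOH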)). Conditions: recombinant MKP-1, OMFP hydrolysis fluorescence; active compounds read high;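 compounds tested at a single concentration somewhere between 10 and 100 µM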.
Chain of Dual specificity protein phosphatase 1 (Homo sapiens) (P28562 whole entry, looked up): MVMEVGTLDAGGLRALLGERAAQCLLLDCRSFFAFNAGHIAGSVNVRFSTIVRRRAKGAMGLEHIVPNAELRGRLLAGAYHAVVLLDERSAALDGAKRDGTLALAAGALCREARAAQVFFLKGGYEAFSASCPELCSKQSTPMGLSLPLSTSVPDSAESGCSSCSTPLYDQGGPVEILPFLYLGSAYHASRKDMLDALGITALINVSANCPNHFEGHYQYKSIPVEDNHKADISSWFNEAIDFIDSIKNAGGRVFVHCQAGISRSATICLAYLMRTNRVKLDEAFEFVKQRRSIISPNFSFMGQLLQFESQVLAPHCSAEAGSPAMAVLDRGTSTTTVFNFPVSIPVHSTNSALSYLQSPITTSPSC

Structure (SMILES)	inhibition
COCCCn1c(CCC(=O)O)ccc1-c1ccc(F)cc1	33.1%
Cc1cccc(C)c1NC(=O)N1CC=C(n2c(=O)[nH]c3ccccc32)CC1	-1.96%
CCOc1ccc(OCc2ccc(C(=O)Nc3cccc(C)n3)o2)cc1	-1.14%
COc1ccccc1-n1cnc2cc(NS(=O)(=O)c3ccccc3)ccc21	-7.71%
Cc1cc(C)c(NC(=O)CS(=O)CC(=O)Nc2cccnc2)c(C)c1 (configuration not stated)	-12.3%
CSC1=NCCN1C(=O)c1ccc(S(=O)(=O)N2CCOCC2)cc1	-8.44%
CCc1ccc(NC(=O)CSc2nc3ccccc3c(=O)n2CCN2CCOCC2)cc1	52.5% (active)
O=S(=O)(NCCOc1cccc2cccnc12)c1ccc(F)cc1	-4.61%
CNC(=O)Nc1cc(C(C)(C)C)no1	-18.9%
C=C(C)Cn1c(N2CCCC2)nc2c1c(=O)[nH]c(=O)n2C	4.46%
Cc1ccc2c(NC(=O)C3CC3)cccc2n1	3.59%
O=C(O)CSCNC(=O)CC12CC3CC(CC(C3)C1)C2	-17.4%
COc1ccc(-n2ncc3c(N4CCc5ccccc54)ncnc32)cc1	-0.04%
O=C(Nc1c(Cl)cccc1Cl)C1CCC1	-12.7%
O=c1c2ccccc2nc(CSc2nnnn2-c2ccccc2)n1-c1ccccc1	11.8%
Cc1cccc(N2C(=O)SC(N(CC(=O)O)c3cccc(C)c3)C2=O)c1 (configuration not stated)	11.8%
Cc1ccc(CNC(=O)C2CCCN(S(C)(=O)=O)C2)cc1 (configuration not stated)	4.5%
CCOC(=O)Cn1c(=O)oc2cc(S(=O)(=O)NCC3CCCO3)ccc21 (configuration not stated)	-10.8%
CCN(CC(=O)NC(C)C)C(=O)CCNC(=O)c1ccc(Cl)cc1	24.3%
CC(=O)Nc1ccc(S(=O)(=O)Nc2nc3n(n2)C(c2ccccc2)CC(=O)N3)cc1 (configuration not stated)	-6%
CCO/C([O-])=N/c1c[n+](N2CCOCC2)no1	-14.5%
Cc1nc2sc(C(c3ccco3)N3CCC4(CC3)OCCO4)c(O)n2n1 (configuration not stated)	4.37%
CCOCCCNC(=O)c1c[nH]c2cc(C)ccc2c1=O	7.4%
COc1ccc(S(=O)(=O)N2CCCC(C(=O)Nc3ccc(NC(=O)c4ccccn4)cc3)C2)cc1 (configuration not stated)	32.2%

Structure (SMILES)	inhibition
Cc1cc(N2C(=O)c3ccc(C(=O)NCc4ccccc4)cc3C2=O)no1	6.5%
CCOc1ccc(NC(=O)Nc2ccc(N(C)C(C)=O)cc2)cc1	6.8%
CCCOc1cccc(C(=O)Nc2nnn(CCC)n2)c1	-1.6%
O=C(Nc1ccc(S(=O)(=O)N2CCCCC2)cc1)c1cnccn1	-0.35%
Nn1c(SCC(=O)NC(=O)NC2CCCC2)nnc1-c1ccccc1F	-5.68%
CC1Cn2c(nnc2-c2cccs2)S1 (configuration not stated)	-6.93%
O=C(c1ccco1)N1CCN(CC(=O)N(C2CCCCC2)C2CCS(=O)(=O)C2)CC1 (configuration not stated)	8.56%
O=C(Cn1nc(Cc2cccnc2)c2ccccc2c1=O)NCC1CCCO1 (configuration not stated)	-5.72%
CCCN1C(=O)C(NS(=O)(=O)c2ccc(N)cc2)(C(F)(F)F)C(C(=O)OC)=C1C (configuration not stated)	7.02%
CCSC(C)CC1C/C(=N/O)c2c(C)noc2C1 (configuration not stated)	12.5%
CCC1CCCCN1CCCNC(=O)Cn1nc(-c2ccccc2)ccc1=O (configuration not stated)	0.39%
CCc1nc(C)cn1S(=O)(=O)c1cc(OC)c(C)cc1C	-31.2%
COC(C)(C)[C@]12CC(O)(C(C)C)ON1[C@H]1CCCCC1N2O (some centres not stated)	-23.5%
COc1ccc(F)cc1S(=O)(=O)Nc1ccc2c(c1)OCO2	12.4%
COc1cccc(-n2c(Cc3cc(=O)[nH]c(=O)[nH]3)nnc2SCC(=O)Nc2ccccc2)c1	6.14%
Cc1cccc(N2CCN(C(c3ccccc3)c3nnnn3CC3CCCO3)CC2)c1C (configuration not stated)	20.8%
COc1cccc(N2C(=O)C3CCCN3C2c2ccc(F)cc2)c1 (configuration not stated)	7.6%
Cn1c(=O)c2c(nc(OCc3cccnc3)n2Cc2ccccc2)n(C)c1=O	-22.4%
Cc1c(C)c2cc3c4c(oc3c(C)c2oc1=O)CCCC4	10%
CCN(CCCNC(=O)C1CCN(S(=O)(=O)c2cnc[nH]2)CC1)c1ccccc1	-3.93%
CCCC(=O)Nc1c(O)c2ccccc2[nH]c1=O	24%
CCOC(=O)c1cc2c(n(-c3ccc(C)cc3)c1=O)CCCC2=O	3.58%
CC(C)C(C(=O)NC1CCCCC1)N(CC1CCCO1)C(=O)CNS(=O)(=O)c1ccc(F)cc1 (configuration not stated)	42%
